Rows were chosen to be rich in hits. Some 2% of all compounds tested hit in one or more screens of this group.
Calb FLC: C. albicans growth inhibition with fluconazole, primary screen, CaCi-2 strain, Alamar Blue fluorescence; AID 1979, 2009; growth inhibition, % (concentration not given with the values); C. albicans CaCi-2 (fluconazole-resistant clinical isolate) + fluconazole, 48 h; 300,000 compounds, 0.57% hits;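 active means growth inhibition above about 58% in most replicates, limit read from the data, passing the limit was not always enough; inconclusive means exactly half the replicates above a set limit; inactive means most replicates below a set limit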;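 further: all wells also contain fluconazole at 8 µg/ml as a sub-toxic cotreatment; 0% = median of DMSO wells and 100% = median of geldanamycin control wells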
Jurkat NFkB inh: inhibitors of induced NF-kB luciferase reporter, primary screen, TCR NF-kB activation inhibitor project, cell-based, luminescence, uHTS; Jurkat, PMA/ionomycin-induced NF-kB luciferase reporter; inhibition, % at 4 µM; 330,000 compounds, 0.53% hits; AID 435003, 2010; in the data active means inhibition above about 50%
697 NFkB inh: inhibitors of PMA/ionomycin-induced NF-kB reporter, 697 cells, primary screen, B-cell NF-kB inhibitor project, cell-based, luminescence, uHTS. 697 B-cell NF-kB luciferase reporter, 16 h. inhibition, % at 4 µM. 330,000 compounds, 0.33% hits. AID 435022, 2010; in the data active means inhibition above about 35%
Beta apoptosis: inhibitors of cytokine-induced beta cell apoptosis, primary screen, luminescence. INS-1E cytokine-induced death, ATP luminescence, 48 h; percent of positive-control rescue, neutral wells zero. protection from apoptosis, % (no concentration beside the values). 300,000 compounds, 0.8% hits;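 active means Every replicate reaches about 75%, or at least half do and their mean reaches it too, limit read from the data; inconclusive means At least half of replicates reach the limit but their mean does not; inactive means Under half of replicates reach the limit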;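 further: 0% = cytokine-treated negative control wells and 100% = positive control rescue; higher means more ATP so stronger rescue from cytokine killing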
Shn3 inh set2: reduction of Shn3 3'UTR firefly luciferase signal, primary screen, Schnurri-3 inhibitor project, cell-based, Clone20 osteoblasts, set 2; Clone20 osteoblast Shn3 3'UTR firefly luciferase, 24 h; inhibition, % at 12.5 µM; 360,000 compounds, 0.52% hits; AID 588674, 2011;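 active means mean inhibition of at least 75% with every replicate also reaching 75%; inconclusive means mean inhibition at least 75% but some replicate below; inactive means mean inhibition below 75%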;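 further: 0% = median of neutral control wells and 100% = pilot-screen positive control compound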
An asterisk follows results filed as active.

How did COc1ccccc1N1C(C)=CC(=C(C#N)c2nc3ccccc3s2)C=C1C do in these assays?
Calb FLC: 8; Jurkat NFkB inh: -4; 697 NFkB inh: -34; Beta apoptosis: 128*; Shn3 inh set2: 7

Results for CC(C)CNC(=O)COC(=O)c1c2c(nc3ccccc13)/C(=C/c1cccs1)CC2 ?
Calb FLC: -3; Beta apoptosis: 78*; Shn3 inh set2: 64

What do the screens show for `COc1ccc(C(C(=O)NC2CCCCC2)N(C(=O)CCl)c2cccc(Cl)c2)cc1` (configuration not stated)?
Calb FLC: -7; Beta apoptosis: 99*; Shn3 inh set2: 92*

How did O=C(CCl)N1c2ccccc2SCC1c1ccccc1 (configuration not stated) do in these assays?
Calb FLC: 82*; Jurkat NFkB inh: 14; 697 NFkB inh: -3; Beta apoptosis: -11; Shn3 inh set2: 15

Results for CN(C)S(=O)(=O)c1cccc(N=c2scc(-c3ccc4c(c3)NC(=O)CO4)n2CC2CCCO2)c1 (configuration not stated) ?
Calb FLC: 2; Jurkat NFkB inh: -8; 697 NFkB inh: -30; Shn3 inh set2: 86*

How did CC1(C)CC(=O)C=C(NCC(O)c2ccccc2)C1 (configuration not stated) do in these assays?
Calb FLC: -4; Jurkat NFkB inh: 5; 697 NFkB inh: 12; Beta apoptosis: -9; Shn3 inh set2: -7

How did Cc1[nH]n(-c2ccccc2)c(=O)c1/C=N/NC(=O)c1cccc(F)c1 do in these assays?
Calb FLC: -39; Jurkat NFkB inh: 7; 697 NFkB inh: -5; Beta apoptosis: 92*; Shn3 inh set2: 79

How did COc1ccc(C(O)(C(=O)NNc2ccc(C)cc2)c2cccs2)cc1 (configuration not stated) do in these assays?
Calb FLC: 110*; Jurkat NFkB inh: 3; 697 NFkB inh: -9; Beta apoptosis: -6; Shn3 inh set2: -3

Results for O=C(NCc1cccnc1)c1cc(C2CCCCN2C(=O)c2ccccc2)on1 (configuration not stated) ?
Shn3 inh set2: -5

How did CC(=NNC(=S)N(Cc1ccccn1)Cc1ccccn1)c1cnccn1 do in these assays?
Shn3 inh set2: 95*

How did C[C@H]1CC[C@H]2C(=O)N3[C@H](c4cccc(N5CCCC5=O)c4)[C@@H](C)CC[C@H]3C(=O)N2[C@@H]1c1cccc(N2CCCC2=O)c1 do in these assays?
Calb FLC: 8; Jurkat NFkB inh: 0; 697 NFkB inh: -8; Beta apoptosis: -1

What do the screens show for `CCOC(=O)c1cnc(-n2nc(C)cc2C)nc1NCc1ccc2c(c1)OCO2`?
Calb FLC: 38; Jurkat NFkB inh: -16; 697 NFkB inh: -19; Beta apoptosis: 43; Shn3 inh set2: 94*

What do the screens show for `CCn1c(=O)c([N+](=O)[O-])c(N2CCN(Cc3ccc4c(c3)OCO4)CC2)c2ccccc21`?
Calb FLC: -12; Jurkat NFkB inh: 16; 697 NFkB inh: 9; Beta apoptosis: 129*; Shn3 inh set2: 15

What do the screens show for `O=C(C(Br)=Cc1ccccc1)c1ccccc1`?
Shn3 inh set2: 97*

How did CCc1ccc(CNC(=O)CCC(=O)N2Cc3cccc(OC)c3Oc3ncccc32)cc1 do in these assays?
Calb FLC: 85*; Jurkat NFkB inh: 1; 697 NFkB inh: 8; Beta apoptosis: 0; Shn3 inh set2: -12

How did Cc1c(C(=O)NCc2ccc(C#N)cc2)sc(=O)n1Cc1ccccn1 do in these assays?
Shn3 inh set2: -7

Results for O=C(CCc1ccccc1)NNC(=S)NC(=O)c1ccc(Cl)cc1 ?
Calb FLC: 80*; Jurkat NFkB inh: -9; 697 NFkB inh: -15

How did COc1ccc(CCN2CCCC(CN(C)C(=O)c3ccoc3)C2)cc1 (configuration not stated) do in these assays?
Calb FLC: 8; Jurkat NFkB inh: -79; 697 NFkB inh: -95; Beta apoptosis: -9; Shn3 inh set2: -76

Results for CC1(C(=O)NCc2ccc(C(F)(F)F)cc2)CCN1C1Cc2ccccc2C1 (configuration not stated) ?
Shn3 inh set2: 9

How did COc1cccc(C(NC(C)=O)c2nc(-c3cccc4cccnc34)cs2)c1 (configuration not stated) do in these assays?
Shn3 inh set2: 1

How did NC(=S)NN=Cc1nccc2c(N)cccc12 do in these assays?
Shn3 inh set2: 86*

How did COc1ccc(C(=O)O/N=C2\C(=O)N(C)c3ccccc32)cc1 do in these assays?
Calb FLC: -11; Jurkat NFkB inh: -5; 697 NFkB inh: -9; Beta apoptosis: -21; Shn3 inh set2: -7

How did c1ccc(CNc2c(-c3cccc(SC4CCCCC4)c3)nc3ccccn23)cc1 do in these assays?
Jurkat NFkB inh: -15; 697 NFkB inh: -19; Beta apoptosis: 124*; Shn3 inh set2: 90*

How did N#Cc1ccc(-c2ccc(Cl)cc2)nc1SCC(=O)c1cccc(Cl)c1 do in these assays?
Calb FLC: -4; Jurkat NFkB inh: -12; 697 NFkB inh: 4; Beta apoptosis: 91*; Shn3 inh set2: 16

What do the screens show for `COc1ccccc1OCC(=O)N/N=C/C=C/c1ccc([N+](=O)[O-])o1`?
Calb FLC: 94*; Jurkat NFkB inh: -1; 697 NFkB inh: -6; Beta apoptosis: -9; Shn3 inh set2: 38

Results for CN1/C(=C\C(=O)C(F)F)C(C)(C)c2ccccc21 ?
Jurkat NFkB inh: -10; 697 NFkB inh: -14; Beta apoptosis: -3; Shn3 inh set2: 1

Results for CCCNC(=O)c1ccc2c(=O)c(O)c(-c3ccsc3)[nH]c2c1 ?
Calb FLC: 71; Jurkat NFkB inh: 30; 697 NFkB inh: -15; Beta apoptosis: 8; Shn3 inh set2: -45

What do the screens show for `Cc1cccc(C)c1NC(=O)CN(c1c(C)cccc1C)S(C)(=O)=O`?
Shn3 inh set2: -13

What do the screens show for `CCOC(=O)CSc1nc2cc3c(cc2cc1C)OCO3`?
Calb FLC: 0; Jurkat NFkB inh: -4; 697 NFkB inh: 1; Beta apoptosis: 7; Shn3 inh set2: -1

What do the screens show for `Cc1ccccc1NC(=O)c1cc[n+]([O-])cc1`?
Calb FLC: -4; Jurkat NFkB inh: 3; 697 NFkB inh: -2; Beta apoptosis: 2; Shn3 inh set2: 7

Results for CCOC(=O)c1sc(NC(=O)c2ccc(S(=O)(=O)N(C)C)cc2)cc1C ?
Calb FLC: 5; Jurkat NFkB inh: -7; 697 NFkB inh: -46; Beta apoptosis: 12; Shn3 inh set2: 9

What do the screens show for `Cc1[nH]n(-c2ccccc2)c(=O)c1/C=N/NC(=O)c1ccc(O)cc1O`?
Calb FLC: -16; Jurkat NFkB inh: -27; 697 NFkB inh: -9; Shn3 inh set2: -5

What do the screens show for `Cc1nc(N(C)C2CCCCC2)c2nnn(Cc3ccc(F)cc3)c2n1`?
Shn3 inh set2: -6

What do the screens show for `O=C(N/N=C/c1ccc(Cl)cc1Cl)Nc1ccccc1`?
Calb FLC: 117*; Jurkat NFkB inh: -19; 697 NFkB inh: -27; Beta apoptosis: 3; Shn3 inh set2: -54

What do the screens show for `CCOC(=O)c1cn(CC(=O)Nc2cccc(Cl)c2C)nn1`?
Calb FLC: -5; Jurkat NFkB inh: -3; 697 NFkB inh: -8; Beta apoptosis: -7; Shn3 inh set2: 95*

Screening data: PubChem, several laboratories
